PubChem BioAssay (NCI)
About 83,000 compounds went through this panel and 20% of them were active in at least one assay; those are over-represented in the sample as a whole.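 Step 1: grow cells in 96-well plates. Step 2: add test compound at a single concentration. Step 3: incubate 48 h. Step 4: record percent growth.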 A number with no mark means an inactive call. Active and inactive are the calls of the source. Rule for the calls: active = growth percent below 10; inactive = the rest.

Key:
Assay in all cases: NCI-60 one-dose screen, 48 h (100 = growth as untreated, 0 = no growth, -100 = all killed)
Details in all cases: 10 µM unless noted
HCT-15 colon = test system: HCT-15 colon
HT29 colon = test system: HT29 colon
SNB-75 CNS = test system: SNB-75 CNS
SNB-19 CNS = test system: SNB-19 CNS
PC-3 prostate = test system: PC-3 prostate
SK-MEL-5 melanoma = test system: SK-MEL-5 melanoma
UACC-62 melanoma = test system: UACC-62 melanoma
LOX IMVI melanoma = test system: LOX IMVI melanoma
SK-MEL-2 melanoma = test system: SK-MEL-2 melanoma
EKVX NSCLC = test system: EKVX NSCLC
SN12C renal = test system: SN12C renal
UO-31 renal = test system: UO-31 renal
TK-10 renal = test system: TK-10 renal
ACHN renal = test system: ACHN renal
CAKI-1 renal = test system: CAKI-1 renal
A498 renal = test system: A498 renal
CCRF-CEM leukemia = test system: CCRF-CEM leukemia
MOLT-4 leukemia = test system: MOLT-4 leukemia
SK-MEL-28 melanoma = test system: SK-MEL-28 melanoma
U251 CNS = test system: U251 CNS

Row | Structure (SMILES) | growth (HCT-15 colon) | growth (HT29 colon) | growth (SNB-75 CNS) | growth (SNB-19 CNS) [%] | growth (PC-3 prostate) | growth (SK-MEL-5 melanoma) | growth (UACC-62 melanoma) | growth (LOX IMVI melanoma) | growth (SK-MEL-2 melanoma) | growth (EKVX NSCLC) | growth (SN12C renal) [%] | growth (UO-31 renal) | growth (TK-10 renal) | growth (ACHN renal) | growth (CAKI-1 renal) | growth (A498 renal) | growth (CCRF-CEM leukemia) | growth (MOLT-4 leukemia) | growth (SK-MEL-28 melanoma) | growth (U251 CNS)
1 | CS(=O)(=O)Nc1cc(-c2ccc3ncc(C#N)c(NCc4ccccc4O)c3c2)cnc1Cl | 8.71% (active) | 15.5% | 32.3% | 11.9 | 9.68% (active) | -90.3% (active) | -25.3% (active) | -34.5% (active) | -38.3% (active) | 4.89% (active) | 17.1 | 3.5% (active) | -6.17% (active) | 12.4% | -1.29% (active) | -41% (active) | 19.9% | -0.509% (active) |  | 
2 | COC(=O)C(Cc1ccccc1)Nc1nc(NC(Cc2ccccc2)C(=O)OC)nc(N2CCOCC2)n1 (stereo not drawn) | 106% | 101% | 90.5% | 104 | 103% | 98.7% | 90.2% | 105% | 111% | 105% | 104 | 81.2% | 103% | 109% | 86.8% | 107% | 105% | 101% | 109% | 
3 | C/C(=N\O)[C@H]1C[C@]23CC[C@]4(C)[C@H](CC[C@@H]5[C@@]6(C)CC/C(=N/O)C(C)(C)[C@@H]6CC[C@]54C)[C@H]2[C@H](C)C1(C)OC3 | 105% | 113% | 72% | 97.7 | 94.8% | 100% | 89.7% | 98.2% | 110% | 70.9% | 91.5 | 67% | 73.7% | 104% | 65.2% | 72% | 101% | 98.7% |  | 
4 | O=C(CN1CCN(c2cc(=O)n(-c3ccccc3)c3ccccc23)CC1)Nc1cccc(C(F)(F)F)c1 | 48.5% | 70.8% | 65.5% | 70.9 | 42.1% | 14.4% | 57.2% | 66.1% | 92% | 42.9% | 75.9 | 33% | 74.4% |  | 56.9% | 52.9% | 53.4% | 34.8% | 75.1% | 
5 | COc1ccc(C2CC(c3cccc(Nc4nc(Cl)nc5cc(OC)c(OC)cc45)c3)=Nc3c(N)nc(N)nc3N2)cc1 (stereo not drawn) | 34.5% | 57.8% | 94.5% | 70.1 | 62.7% | 72.1% | 95.6% | 54.2% | 100% | 92.1% | 81.8 | 90.7% | 117% | 100% | 94% | 94.7% | 36% | 43.6% | 101% | 
6 | COc1cc(OC)c(S(N)(=O)=O)cc1C(=O)/C=C/c1ccc(C)cc1 | 6.96% (active) | 9.47% (active) | 1.82% (active) | 33.3 | 19.1% |  | 33.8% | 1.84% (active) |  | 45.6% | 11.4 | 34.7% | 25.5% | 29.7% | 21.9% |  | 16.7% | 21.1% | 58.7% | 
7 | Cc1c(F)cc(C(N)=O)cc1NCC(=O)Nc1ccc([N+](=O)[O-])cc1 | 94% | 105% | 47.2% | 98.5 | 89.5% | 95.7% | 84.2% | 84.1% | 96.3% | 61.4% | 73.2 | 56.7% | 62.6% | 92.9% | 62.3% | 22.9% |  | 105% | 103% | 
8 | O=C(Cn1c(-c2ccccc2)nc2cc(Cl)c(Cl)cc21)N=Nc1c(O)[nH]c2ccc(Cl)cc12 | 68.7% | 51.4% | 101% | 87.8 | 70.8% | 79.5% | 71.7% | 72.2% |  | 75.5% | 89.8 | 73.7% | 104% |  | 70.2% |  | -8.19% (active) | 72.3% | 66.4% | 
9 | COc1cc(OC)c(S(N)(=O)=O)cc1C(C)=O | 103% | 103% | 130% | 101 | 94.9% |  | 100% | 105% |  | 102% | 97.2 | 97.4% | 94.9% | 107% | 95.6% |  | 109% |  | 107% | 
10 | CCNC(=O)N1CCc2cc(OC)c(OCCc3ccc(OC)nc3)cc2C1c1ccc(C)cc1C (stereo not drawn) | 6.9% (active) | 1.6% (active) | 45.8% | 25.7 | 26.8% | -31.6% (active) | 25.6% | 3.95% (active) | 1.68% (active) | 39.3% | 30.5 | 28.5% | 44.8% | 25% | 18.1% | -12.2% (active) |  | 22.6% | 41.5% | 
11 | NS(=O)(=O)c1ccc(-n2cc(-c3cccc(NC(=O)c4ccc(N5CCOCC5)c(C(F)(F)F)c4)c3)nn2)cc1 | 39.3% | 61% | 65.2% | 62.9 | 23.5% |  | 30.5% | 9.34% (active) |  |  | 43.9 | 26.7% | 98.6% |  | 51.1% |  | 20.3% | 11% | 54.7% | 54.2%
12 | COc1ccccc1-n1cc(C#N)c(N)c1C(=O)c1ccc(C)cc1 | 47.1% | 73.7% | 82% | 77.1 | 74.5% | 92% | 22.2% | 80.1% | 79.1% |  | 91.1 | 90% | 102% | 101% | 78.5% | 74.9% | 85.6% | 83.1% | 73.9% | 
13 | CNc1ncc2cc(-c3ccc(-c4ncccc4F)cc3Cl)c(=O)n(CC3OCC(N)CO3)c2n1 (stereo not drawn) | 87.5% | 48.1% | 24% | 69 | 81.9% | 82.6% | 78.6% | 32.3% | 93.5% | 57.6% | 59.8 | -12.3% (active) | 13.1% |  | 0.298% (active) | 6.43% (active) | 78.1% | 57.8% | 92.9% | 
14 | NS(=O)(=O)c1ccc(Nc2nc(Nc3ccccc3)nc3nnc(SCC(=O)NC4CCCCC4)n23)cc1 | 104% | 113% | 115% |  | 98.5% | 105% | 92.3% | 101% | 106% | 103% | 100 | 80.8% | 104% | 99.1% | 83.7% | 97.2% | 101% | 101% | 105% | 104%
15 | O=C(Nc1ccc2c(ccn2Cc2ccccn2)c1)c1cnccn1 | 112% | 109% | 57.9% |  | 101% | 97.5% | 89.6% | 98.3% | 103% | 75.7% | 75.9 | 57% | 61.9% | 100% | 66.2% | 40.8% |  | 101% | 111% | 105%
16 | C=C(C=O)[C@@H]1CC[C@]2(C)[C@H](CC=C3[C@H]4[C@@H](C)[C@H](C)CC[C@]4(C(=O)OC)CC[C@]32C)[C@@]1(C)CCC#N | -55% (active) | -37.4% (active) | 67.6% |  | 9.4% (active) | -98% (active) | -31.9% (active) | -86.1% (active) | -27.6% (active) | 15.2% | 12.9 | -83.5% (active) |  | -71.9% (active) | 3.89% (active) | 81.1% | 10.7% | 1.4% (active) | -39.4% (active) | 5.57% (active)
17 | CC(C)C[C@@H]1N[C@@]2(C(=O)Nc3ccccc32)[C@@H](c2ccc(F)cc2)[C@@H]1C(=O)c1ccc(O)cc1 | 93% | 105% | 96.8% |  | 63.6% | 93.5% | 69% | 92.4% | 102% |  | 96.5 | 58.3% | 120% | 80.1% | 67.3% | 94.5% | 85% | 77.5% | 103% | 
